Test results taken from PubChem BioAssay (NCATS).
Results filed as inconclusive are left out. Calls of active or inactive are those of the source. The call rests on the fitted dose curve; in most records, active means well fitted cell-killing curve with a large enough effect; inconclusive means small, poorly fitted or top-dose-only effect, or effect the other way; inactive means flat fitted curve, though single readings scatter.

Columns and labels:
Test in all cases: Primary qHTS to identify gynecologic anti-cancer compounds using libraries of approved drugs and bioactive compounds (AID 1345084); further: nearly all actives have a fitted effect of over 55% in size
[1] = tested on: C33A; settings: Gynecologic cancer cell panel viability, ATPlite luminescence, 48 h; series mostly up to 57.5 µM
Procedure, shortened: (§1)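 Cytotoxicity screen measuring ATP content by luciferase luminescence. Each compound is applied at five concentrations for 48 h at 37 C with 5% CO2.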

[2] = tested on: CAOV3; settings: Gynecologic cancer cell panel viability, ATPlite luminescence, 48 h; series mostly up to 57.5 µM
Procedure, shortened: as §1

[3] = tested on: CASKI; settings: Gynecologic cancer cell panel viability, ATPlite luminescence, 48 h; series mostly up to 57.5 µM
Procedure, shortened: as §1

[4] = tested on: Es-2; settings: Gynecologic cancer cell panel viability, ATPlite luminescence, 48 h; series mostly up to 57.5 µM
Procedure, shortened: as §1

[5] = tested on: HeLa; settings: Gynecologic cancer cell panel viability, ATPlite luminescence, 48 h; series mostly up to 57.5 µM
Procedure, shortened: as §1

[6] = tested on: Hek293T; settings: Gynecologic cancer cell panel viability, ATPlite luminescence, 48 h, control line for the selectivity index; series mostly up to 57.5 µM
Procedure, shortened: as §1

[7] = tested on: JEG-3; settings: Gynecologic cancer cell panel viability, ATPlite luminescence, 48 h; series mostly up to 57.5 µM
Procedure, shortened: as §1

[8] = tested on: OV90; settings: Gynecologic cancer cell panel viability, ATPlite luminescence, 48 h; series mostly up to 57.5 µM
Procedure, shortened: as §1

[9] = tested on: PA-1; settings: Gynecologic cancer cell panel viability, ATPlite luminescence, 48 h; series mostly up to 57.5 µM
Procedure, shortened: as §1

[10] = tested on: SKOV3; settings: Gynecologic cancer cell panel viability, ATPlite luminescence, 48 h; series mostly up to 57.5 µM
Procedure, shortened: as §1

[11] = tested on: Tov-21-G; settings: Gynecologic cancer cell panel viability, ATPlite luminescence, 48 h; series mostly up to 57.5 µM
Procedure, shortened: as §1

[12] = tested on: Tov112D; settings: Gynecologic cancer cell panel viability, ATPlite luminescence, 48 h; series mostly up to 57.5 µM
Procedure, shortened: as §1

Measured: Potency

CC(C)CC(=O)O[C@@H]1OC=C(CO[C@@H]2O[C@H](CO)[C@@H](O)[C@H](O)[C@H]2O)[C@H]2[C@@H]3O[C@H]3[C@@](O)(CO)[C@@H]12
inactive: all assays above

Oc1ccc2nc(CN3CCC(Cc4ccccc4F)CC3)[nH]c2c1
inactive: all assays above

O=C(OC[C@@]1(O)CO[C@@H](O[C@H]2[C@H](Oc3ccc(O)cc3)O[C@H](CO)[C@@H](O)[C@@H]2O)[C@@H]1O)c1ccc(O)cc1
inactive: all assays above

C[C@H]1CC[C@@H]2N(C1)C[C@@H]1[C@H]([C@@H](O)[C@H](O)[C@]3(O)[C@H]1C[C@@]14OC5(O)[C@@H](C[C@@H](O)[C@@H]31)[C@]4(C)CC[C@@H]5O)[C@]2(C)O
inactive: all assays above

C=C(C)C1CCC(C)C12CC(O)C1(C)OC1C2OC(=O)C(N)CCC(=O)O (configuration not stated)
inactive: all assays above

CCc1cc(CN2CC(C(=O)O)C2)sc1-c1noc(-c2ccc(Oc3ccccc3)cc2)n1
inactive: all assays above

C[C@@H]1CN(Cc2ccccc2)C[C@H]1c1nc2c(cnn2C2CCOCC2)c(=O)[nH]1
inactive: all assays above

C/C=C/C=C/C=C/C(=O)OC1C=C(C=O)C(O)(C(=O)O)C2(C)CCCC(C)(C)C12 (configuration not stated)
inactive: all assays above

CC1(C)CCC[C@]2(C)[C@H]3CC(=O)O[C@]3(C)CC[C@@H]12
inactive: all assays above

O=C(O)Cc1ccc2oc(-c3ccc(NC(=O)/C=C/c4ccc(Br)cc4)c(F)c3)nc2c1
inactive: all assays above

CC(CO)C1CCC2(C)CC3C(CO)CC(O)C3C(C)(O)C/C=C/12 (configuration not stated)
inactive: all assays above

Cn1c2ccc(F)cc2c2c(C(=O)N3CCCC3)cn(-c3ccccc3)c(=O)c21
inactive: all assays above

C=C(F)c1sc(CNCCCNc2cc(=O)c3ccccc3[nH]2)c(C)c1Br
inactive: all assays above

COC(=O)/C=C/C12COC(C)(C)C1C(O)C(OC(C)=O)C1(C)C2CCC2(C)C(c3ccoc3)OC(=O)C3OC321 (configuration not stated)
inactive: all assays above

C/C1=C\[C@H]2OC(=O)[C@@H](C)[C@@H]2CC/C(C(=O)O)=C/CC1
inactive: all assays above

c1ccc(-c2ncc(CN3CCN(c4ncccn4)CC3)[nH]2)cc1
inactive: all assays above
